# Laboratory results as given in ChEMBL document CHEMBL1961873, “Compounds: GSK PKIS; Assays: Nanosyn kinase panel” (2012).
# Legend:
# [1] = target: Leukocyte tyrosine kinase receptor (Homo sapiens) (UniProt P29376); settings: at 1 µM;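 also: each value is the mean inhibition of LTK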
# [2] = target: Tyrosine-protein kinase Lyn (Homo sapiens) (UniProt P07948); settings: at 0.1 µM
# [3] = target: Tyrosine-protein kinase Lyn (Homo sapiens) (UniProt P07948); settings: at 1 µM
# [4] = target: Tyrosine-protein kinase Lyn (Homo sapiens) (UniProt P07948); settings: at 0.1 µM; remark: listed apart in the source
# [5] = target: Tyrosine-protein kinase Lyn (Homo sapiens) (UniProt P07948); settings: at 1 µM; remark: listed apart in the source
# [6] = target: T1, Tyrosine-protein kinase Mer (Homo sapiens) (UniProt Q12866); settings: at 0.1 µM
# T1 sequence (whole entry): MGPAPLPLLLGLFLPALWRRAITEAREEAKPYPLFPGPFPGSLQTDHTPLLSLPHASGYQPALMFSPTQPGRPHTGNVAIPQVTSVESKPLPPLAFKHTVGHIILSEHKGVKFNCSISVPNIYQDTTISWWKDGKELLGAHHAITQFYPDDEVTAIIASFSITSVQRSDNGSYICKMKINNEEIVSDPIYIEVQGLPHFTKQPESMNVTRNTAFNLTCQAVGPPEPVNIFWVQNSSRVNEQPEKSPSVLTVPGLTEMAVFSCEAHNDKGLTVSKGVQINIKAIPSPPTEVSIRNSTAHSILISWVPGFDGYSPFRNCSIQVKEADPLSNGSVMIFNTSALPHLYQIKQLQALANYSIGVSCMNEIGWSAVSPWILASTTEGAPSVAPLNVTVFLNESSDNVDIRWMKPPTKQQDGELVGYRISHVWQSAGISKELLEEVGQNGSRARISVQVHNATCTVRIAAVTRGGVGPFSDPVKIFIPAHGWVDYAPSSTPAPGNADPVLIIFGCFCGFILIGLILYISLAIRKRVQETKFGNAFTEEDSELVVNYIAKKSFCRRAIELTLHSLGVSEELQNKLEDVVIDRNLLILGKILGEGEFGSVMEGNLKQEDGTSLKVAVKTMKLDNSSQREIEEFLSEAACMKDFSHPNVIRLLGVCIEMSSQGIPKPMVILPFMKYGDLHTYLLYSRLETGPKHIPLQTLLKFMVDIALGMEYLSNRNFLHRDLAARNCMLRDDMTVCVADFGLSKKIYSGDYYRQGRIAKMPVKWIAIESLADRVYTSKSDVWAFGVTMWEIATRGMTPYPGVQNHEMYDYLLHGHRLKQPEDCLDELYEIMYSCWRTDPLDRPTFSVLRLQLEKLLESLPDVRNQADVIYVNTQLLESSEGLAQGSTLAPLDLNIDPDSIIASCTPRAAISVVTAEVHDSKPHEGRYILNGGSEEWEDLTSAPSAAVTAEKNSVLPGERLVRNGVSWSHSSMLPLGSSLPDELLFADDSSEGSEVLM
# [7] = target: T1, Tyrosine-protein kinase Mer (Homo sapiens); settings: at 1 µM
# [8] = target: Hepatocyte growth factor receptor (Homo sapiens) (UniProt P08581); settings: at 0.1 µM
# [9] = target: Hepatocyte growth factor receptor (Homo sapiens) (UniProt P08581); settings: at 1 µM
# [10] = target: T2, Muscle, skeletal receptor tyrosine-protein kinase (Homo sapiens) (UniProt O15146); settings: at 0.1 µM
# T2 sequence (whole entry): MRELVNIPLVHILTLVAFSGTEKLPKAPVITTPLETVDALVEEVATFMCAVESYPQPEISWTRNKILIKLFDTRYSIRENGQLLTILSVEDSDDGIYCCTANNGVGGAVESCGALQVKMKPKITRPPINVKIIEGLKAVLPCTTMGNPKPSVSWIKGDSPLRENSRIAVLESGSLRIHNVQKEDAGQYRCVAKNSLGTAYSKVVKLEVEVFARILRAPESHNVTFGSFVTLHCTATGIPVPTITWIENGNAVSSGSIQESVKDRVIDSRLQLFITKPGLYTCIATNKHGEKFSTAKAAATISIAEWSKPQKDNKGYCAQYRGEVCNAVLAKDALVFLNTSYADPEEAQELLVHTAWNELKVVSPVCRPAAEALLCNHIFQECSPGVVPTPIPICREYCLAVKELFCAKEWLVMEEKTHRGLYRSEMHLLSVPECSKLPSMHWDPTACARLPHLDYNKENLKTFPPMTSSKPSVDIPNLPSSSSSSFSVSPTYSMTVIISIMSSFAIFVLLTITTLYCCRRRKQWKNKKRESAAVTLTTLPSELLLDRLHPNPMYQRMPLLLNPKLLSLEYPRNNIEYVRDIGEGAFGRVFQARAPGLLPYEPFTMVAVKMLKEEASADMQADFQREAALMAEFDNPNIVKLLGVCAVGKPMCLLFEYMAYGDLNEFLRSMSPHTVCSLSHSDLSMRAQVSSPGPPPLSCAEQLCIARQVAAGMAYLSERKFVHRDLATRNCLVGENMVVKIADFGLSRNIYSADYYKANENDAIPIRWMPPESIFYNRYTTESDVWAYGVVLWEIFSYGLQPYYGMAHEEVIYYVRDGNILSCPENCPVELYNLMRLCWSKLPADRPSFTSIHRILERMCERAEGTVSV
# [11] = target: T2, Muscle, skeletal receptor tyrosine-protein kinase (Homo sapiens); settings: at 1 µM
# [12] = target: Platelet-derived growth factor receptor alpha (Homo sapiens) (UniProt P16234); settings: at 0.1 µM
# [13] = target: Platelet-derived growth factor receptor alpha (Homo sapiens) (UniProt P16234); settings: at 1 µM
# [14] = test system: Platelet-derived growth factor receptor alpha (Homo sapiens), P16234 [D842V]; settings: at 0.1 µM
# [15] = test system: Platelet-derived growth factor receptor alpha (Homo sapiens), P16234 [D842V]; settings: at 1 µM
# [16] = test system: Platelet-derived growth factor receptor alpha (Homo sapiens), P16234 [T674I]; settings: at 0.1 µM
# [17] = test system: Platelet-derived growth factor receptor alpha (Homo sapiens), P16234 [T674I]; settings: at 1 µM
# [18] = test system: Platelet-derived growth factor receptor alpha (Homo sapiens), P16234 [V561D]; settings: at 0.1 µM
# [19] = test system: Platelet-derived growth factor receptor alpha (Homo sapiens), P16234 [V561D]; settings: at 1 µM
# [20] = target: Platelet-derived growth factor receptor beta (Homo sapiens) (UniProt P09619); settings: at 0.1 µM;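 also: reported value is the mean percent inhibition of the kinase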
# Chain of Platelet-derived growth factor receptor beta (Homo sapiens) (P09619 whole entry): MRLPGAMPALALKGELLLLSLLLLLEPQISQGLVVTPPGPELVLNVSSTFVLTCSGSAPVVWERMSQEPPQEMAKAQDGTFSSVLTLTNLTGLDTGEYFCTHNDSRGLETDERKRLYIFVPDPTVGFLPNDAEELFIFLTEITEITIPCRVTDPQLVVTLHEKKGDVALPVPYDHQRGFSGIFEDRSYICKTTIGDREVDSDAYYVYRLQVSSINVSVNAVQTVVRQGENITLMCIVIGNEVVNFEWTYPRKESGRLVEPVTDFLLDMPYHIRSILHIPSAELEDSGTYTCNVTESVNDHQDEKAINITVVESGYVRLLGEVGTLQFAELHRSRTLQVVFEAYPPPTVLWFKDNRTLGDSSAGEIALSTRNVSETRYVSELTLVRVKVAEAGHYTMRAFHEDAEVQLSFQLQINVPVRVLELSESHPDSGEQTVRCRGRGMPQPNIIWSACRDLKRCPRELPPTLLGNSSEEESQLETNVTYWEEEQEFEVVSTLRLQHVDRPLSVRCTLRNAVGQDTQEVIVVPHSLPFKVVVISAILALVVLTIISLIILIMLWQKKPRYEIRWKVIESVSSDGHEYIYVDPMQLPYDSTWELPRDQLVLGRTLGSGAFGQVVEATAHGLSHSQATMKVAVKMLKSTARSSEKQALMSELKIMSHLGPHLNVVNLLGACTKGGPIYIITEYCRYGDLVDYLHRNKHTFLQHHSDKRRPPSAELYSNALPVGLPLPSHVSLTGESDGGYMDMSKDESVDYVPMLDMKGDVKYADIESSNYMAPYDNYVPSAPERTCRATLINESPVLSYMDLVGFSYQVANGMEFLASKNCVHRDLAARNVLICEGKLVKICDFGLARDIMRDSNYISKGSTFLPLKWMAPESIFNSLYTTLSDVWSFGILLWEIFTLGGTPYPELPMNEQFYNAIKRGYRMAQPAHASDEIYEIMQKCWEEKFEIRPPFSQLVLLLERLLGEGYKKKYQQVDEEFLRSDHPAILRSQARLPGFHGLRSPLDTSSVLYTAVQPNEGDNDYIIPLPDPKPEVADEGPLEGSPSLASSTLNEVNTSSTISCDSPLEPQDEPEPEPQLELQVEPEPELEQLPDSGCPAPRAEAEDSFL
# Chain of Tyrosine-protein kinase Lyn (Homo sapiens) (P07948 2-512 limits assumed): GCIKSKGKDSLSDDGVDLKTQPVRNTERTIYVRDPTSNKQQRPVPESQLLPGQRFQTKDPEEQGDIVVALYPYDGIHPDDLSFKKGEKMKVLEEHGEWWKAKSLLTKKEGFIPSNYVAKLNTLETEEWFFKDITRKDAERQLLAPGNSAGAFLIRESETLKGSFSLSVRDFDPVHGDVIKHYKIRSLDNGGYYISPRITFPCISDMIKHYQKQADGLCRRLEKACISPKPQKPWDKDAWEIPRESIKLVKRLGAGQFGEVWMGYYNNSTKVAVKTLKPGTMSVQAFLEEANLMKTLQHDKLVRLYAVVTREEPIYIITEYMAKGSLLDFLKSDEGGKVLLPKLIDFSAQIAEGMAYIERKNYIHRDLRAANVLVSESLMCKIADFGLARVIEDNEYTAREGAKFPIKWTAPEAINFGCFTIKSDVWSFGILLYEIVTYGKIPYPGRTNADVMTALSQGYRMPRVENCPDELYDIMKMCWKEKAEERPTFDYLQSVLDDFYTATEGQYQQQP
# Chain of Hepatocyte growth factor receptor (Homo sapiens) (P08581 whole entry): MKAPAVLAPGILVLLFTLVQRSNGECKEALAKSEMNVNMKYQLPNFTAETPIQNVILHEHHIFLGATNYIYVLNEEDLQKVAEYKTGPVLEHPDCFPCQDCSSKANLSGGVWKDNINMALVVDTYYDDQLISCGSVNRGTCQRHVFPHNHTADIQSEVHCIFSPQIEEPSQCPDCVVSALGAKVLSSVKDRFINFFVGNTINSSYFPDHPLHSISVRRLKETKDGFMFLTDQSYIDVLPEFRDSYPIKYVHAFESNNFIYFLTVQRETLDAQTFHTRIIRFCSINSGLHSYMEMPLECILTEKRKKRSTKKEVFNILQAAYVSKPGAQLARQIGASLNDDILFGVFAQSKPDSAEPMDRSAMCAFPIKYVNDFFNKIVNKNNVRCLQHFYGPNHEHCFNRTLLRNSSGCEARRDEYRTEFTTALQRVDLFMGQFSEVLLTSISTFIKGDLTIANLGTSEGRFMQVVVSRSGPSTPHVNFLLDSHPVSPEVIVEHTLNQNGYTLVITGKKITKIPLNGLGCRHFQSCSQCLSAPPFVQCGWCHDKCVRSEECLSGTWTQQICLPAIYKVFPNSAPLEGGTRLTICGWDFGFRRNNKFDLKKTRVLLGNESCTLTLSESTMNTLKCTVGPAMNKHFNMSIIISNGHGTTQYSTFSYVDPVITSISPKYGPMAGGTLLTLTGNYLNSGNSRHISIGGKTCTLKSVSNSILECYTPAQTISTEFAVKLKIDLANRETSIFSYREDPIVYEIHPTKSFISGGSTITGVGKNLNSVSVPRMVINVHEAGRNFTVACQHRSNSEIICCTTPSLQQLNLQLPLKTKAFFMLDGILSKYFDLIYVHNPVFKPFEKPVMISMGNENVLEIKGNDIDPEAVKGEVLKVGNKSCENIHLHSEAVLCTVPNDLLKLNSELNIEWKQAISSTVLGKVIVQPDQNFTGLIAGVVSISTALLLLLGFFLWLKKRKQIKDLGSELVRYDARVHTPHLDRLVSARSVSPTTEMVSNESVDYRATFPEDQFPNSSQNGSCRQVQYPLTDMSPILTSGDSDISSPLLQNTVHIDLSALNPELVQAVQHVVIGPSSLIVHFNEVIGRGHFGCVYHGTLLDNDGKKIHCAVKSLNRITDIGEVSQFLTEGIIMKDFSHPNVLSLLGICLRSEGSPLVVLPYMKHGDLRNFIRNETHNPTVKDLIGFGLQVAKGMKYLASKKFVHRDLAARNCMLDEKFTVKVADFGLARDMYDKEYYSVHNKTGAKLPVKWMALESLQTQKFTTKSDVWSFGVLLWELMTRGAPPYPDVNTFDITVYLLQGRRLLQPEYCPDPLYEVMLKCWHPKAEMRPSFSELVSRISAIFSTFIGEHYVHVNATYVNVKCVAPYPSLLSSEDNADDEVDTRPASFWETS
# Chain of Platelet-derived growth factor receptor alpha (Homo sapiens) (P16234 whole entry): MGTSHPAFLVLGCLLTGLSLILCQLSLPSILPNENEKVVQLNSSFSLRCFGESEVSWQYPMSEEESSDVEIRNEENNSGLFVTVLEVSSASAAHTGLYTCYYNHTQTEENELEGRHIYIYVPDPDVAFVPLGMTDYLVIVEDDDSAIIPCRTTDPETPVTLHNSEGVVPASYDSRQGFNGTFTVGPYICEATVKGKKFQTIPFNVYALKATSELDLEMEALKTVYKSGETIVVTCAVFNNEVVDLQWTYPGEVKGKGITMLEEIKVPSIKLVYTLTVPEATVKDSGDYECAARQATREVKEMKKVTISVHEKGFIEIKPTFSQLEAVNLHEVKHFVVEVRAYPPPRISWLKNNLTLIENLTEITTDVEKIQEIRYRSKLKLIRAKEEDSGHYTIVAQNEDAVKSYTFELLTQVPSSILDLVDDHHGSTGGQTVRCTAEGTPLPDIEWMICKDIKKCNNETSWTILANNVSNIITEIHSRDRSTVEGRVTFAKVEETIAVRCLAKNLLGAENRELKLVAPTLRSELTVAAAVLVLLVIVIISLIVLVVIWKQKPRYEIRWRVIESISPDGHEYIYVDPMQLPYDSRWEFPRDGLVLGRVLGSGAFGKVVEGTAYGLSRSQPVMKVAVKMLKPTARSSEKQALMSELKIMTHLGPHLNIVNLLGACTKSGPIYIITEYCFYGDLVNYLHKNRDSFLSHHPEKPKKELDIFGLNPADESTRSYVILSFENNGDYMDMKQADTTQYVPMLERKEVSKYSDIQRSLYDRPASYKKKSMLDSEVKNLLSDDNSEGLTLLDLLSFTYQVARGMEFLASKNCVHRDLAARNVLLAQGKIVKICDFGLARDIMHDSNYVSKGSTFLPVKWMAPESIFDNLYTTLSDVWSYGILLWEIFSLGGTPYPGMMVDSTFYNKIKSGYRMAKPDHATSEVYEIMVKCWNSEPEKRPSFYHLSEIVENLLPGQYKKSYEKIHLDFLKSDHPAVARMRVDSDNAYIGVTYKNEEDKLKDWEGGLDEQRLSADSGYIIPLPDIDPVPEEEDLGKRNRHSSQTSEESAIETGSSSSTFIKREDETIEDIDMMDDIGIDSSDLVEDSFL
# Chain of Leukocyte tyrosine kinase receptor (Homo sapiens) (P29376 whole entry): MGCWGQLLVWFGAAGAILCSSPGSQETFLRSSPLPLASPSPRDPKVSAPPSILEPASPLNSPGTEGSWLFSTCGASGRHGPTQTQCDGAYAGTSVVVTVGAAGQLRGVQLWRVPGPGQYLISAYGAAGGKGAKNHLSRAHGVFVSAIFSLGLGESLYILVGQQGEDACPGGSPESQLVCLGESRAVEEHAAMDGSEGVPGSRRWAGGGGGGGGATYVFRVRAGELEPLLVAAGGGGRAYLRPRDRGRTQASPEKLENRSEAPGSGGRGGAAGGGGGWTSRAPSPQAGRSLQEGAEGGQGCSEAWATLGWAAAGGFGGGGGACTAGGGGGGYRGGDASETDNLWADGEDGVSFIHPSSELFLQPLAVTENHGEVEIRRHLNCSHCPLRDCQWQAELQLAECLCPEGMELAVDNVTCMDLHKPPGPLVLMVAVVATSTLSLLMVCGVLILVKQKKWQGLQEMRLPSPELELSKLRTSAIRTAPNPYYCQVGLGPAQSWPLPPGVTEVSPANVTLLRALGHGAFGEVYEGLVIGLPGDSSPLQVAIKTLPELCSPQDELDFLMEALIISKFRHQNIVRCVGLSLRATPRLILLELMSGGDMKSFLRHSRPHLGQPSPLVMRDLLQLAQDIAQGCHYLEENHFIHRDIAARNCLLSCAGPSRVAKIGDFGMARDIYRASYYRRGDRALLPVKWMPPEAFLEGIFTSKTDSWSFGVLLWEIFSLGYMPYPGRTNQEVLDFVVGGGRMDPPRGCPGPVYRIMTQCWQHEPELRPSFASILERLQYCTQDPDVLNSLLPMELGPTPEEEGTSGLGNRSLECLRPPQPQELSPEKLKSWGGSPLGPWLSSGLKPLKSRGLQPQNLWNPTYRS
Structure (SMILES),inhibition [1],inhibition [2],inhibition [3],inhibition [4],inhibition [5],inhibition [6],inhibition [7],inhibition [8],inhibition [9],inhibition [10],inhibition [11],inhibition [12],inhibition [13],inhibition [14],inhibition [15],inhibition [16],inhibition [17],inhibition [18],inhibition [19],inhibition [20]
CN1CCN(CCCNc2nc3ccc(Oc4ccc(NC(=O)Nc5cc(C(F)(F)F)ccc5F)cc4)cc3[nH]2)CC1,-0.03%,1.76%,13.2%,0.61%,9.37%,2.04%,6.67%,5.66%,8.95%,15%,59.2%,32.6%,76.4%,2.11%,4.41%,29.5%,90.7%,36%,80.7%,14.1%
NCc1ccc(-n2c(-c3nonc3N)nc3cnccc32)cc1,5.03%,6.22%,5.56%,4.38%,2.34%,1.5%,5.54%,5.16%,9.91%,6.42%,8.78%,10.2%,18%,9%,16.1%,8.3%,17.7%,2.5%,8.66%,9.08%
C/C(Nc1ccc(S(N)(=O)=O)cc1)=C1/C(=O)Nc2ccccc21,9.41%,1.53%,8.14%,0.71%,6.94%,0.6%,9.21%,3.68%,9.39%,3.8%,30.9%,13.8%,53.2%,4.56%,33.6%,34.4%,95.7%,25%,62%,9.96%
FC(F)(F)c1cccc(Nc2nccc(-c3cnn4nc(-c5ccccc5)ccc34)n2)c1,0.52%,0.75%,3.22%,0.52%,2.95%,-0.58%,0.62%,-0.38%,0.28%,1.03%,0.42%,7.91%,42.6%,4.44%,33.6%,3.36%,9.98%,6.8%,39.2%,7.48%
Nc1nccc(-c2c(-c3ccc(F)cc3)ncn2C2CCC(O)CC2)n1 (centres undefined),0.8%,3.13%,23.6%,1.4%,18%,1.22%,7.13%,0.14%,3.65%,0.79%,4.37%,2.63%,21.6%,2.7%,14.2%,0.95%,0.82%,5.61%,21.1%,5.21%
c1ccc(-c2n[nH]cc2-c2ccnc(-c3ccc(OCCN4CCOCC4)cc3)c2)nc1,-0.95%,1.31%,10.2%,1.54%,7.34%,5.12%,5.39%,7.49%,5.59%,6.97%,9.04%,20.1%,58.7%,18.6%,71%,5.25%,-0.97%,11.7%,55.5%,16.2%
Fc1ccc(-c2ncn(C3CCNCC3)c2-c2ccnc(Oc3ccc(Oc4ccccc4)cc3)n2)cc1,4.33%,3.46%,5.25%,1.56%,2.92%,1.43%,10.6%,9.38%,0.02%,2.43%,8.37%,3.69%,9.58%,0.69%,1.95%,2.85%,6.65%,2.74%,3.75%,2.57%
N#Cc1ccc(Oc2nccc(-c3c(-c4ccc(F)cc4)ncn3C3CCNCC3)n2)cc1,5.69%,5.36%,7.26%,3.37%,4.34%,2.29%,2.26%,3.69%,6.49%,1.86%,0.9%,4.83%,10.1%,3.33%,4.12%,3.29%,8.12%,3.7%,3.69%,2.5%
Clc1ccc(CNc2nccc(-c3cnn4ncccc34)n2)cc1,0.38%,3.2%,5.62%,1.68%,3.11%,-0.52%,0.99%,2.02%,7.73%,3.18%,3.54%,4.87%,15.4%,0.87%,4.84%,0.55%,2.46%,1.98%,7.98%,3.92%
CN(C)CCOc1ccc(-c2cc(-c3ccc4c(c3)CCC4=NO)c(-c3ccncc3)o2)cc1,-0.32%,0.86%,4.14%,0.71%,3.2%,,4.1%,12.9%,5.81%,-0.04%,-1%,3.05%,9.14%,0.21%,2.8%,-0.07%,2.19%,0.77%,4.25%,2.38%
CNC(=O)c1cncc(/C=C/c2c(C)cccc2C)c1,-0.39%,22.1%,72.4%,17.6%,67.8%,-0.47%,3.56%,-0.92%,1.41%,3.8%,5.15%,8.57%,34.4%,0.09%,4.23%,0.35%,1.37%,21.3%,48%,7.03%
CCc1ccc(Oc2nccc(-c3c(-c4ccc(F)cc4)ncn3C3CCNCC3)n2)cc1,2.68%,5.24%,6.76%,1.59%,3.26%,2.01%,3.05%,5.76%,3.25%,3.3%,6.47%,2.2%,10.4%,1.14%,3.96%,4.41%,8.8%,2.14%,4.49%,1.82%
Cc1ccc(C(=O)NC2CCC2)cc1-c1ccc(C(=O)NCC2CC2)cc1,2.04%,3.48%,2.47%,2.55%,1.61%,2.37%,6.88%,3.95%,6.08%,2.41%,3.12%,1.47%,4.53%,3.52%,0.66%,3.43%,3.17%,2.49%,5.32%,-0.12%
Fc1ccc(-c2c(-c3ccncc3)nc3n2CCS3)cc1,1.53%,2.47%,6.12%,1.33%,3.93%,1.44%,1.51%,3.45%,0.39%,4.78%,1.19%,4.27%,11.9%,1.59%,3.82%,3.55%,3.84%,2.1%,2.96%,1.36%
